Calls of active or inactive are those of the source. Unless noted, the rule behind the calls is not given here.

The nature of assay [1]: resazurin metabolic signal in HepG2 cells – cell-based, resazurin fluorescence, 24 h, PK04 Diversity Set, profiling panel (AID 1172). Note: test concentration not given here. As to conditions: HepG2 viability, higher = more signal. A general note: Alamar Blue is a resazurin reagent that responds to reducing activity.
Assay [2] is described as follows: budding yeast growth changes without added modifier – OD600, strain BY4716, 24 h, basal condition, primary screen (AID 1173). As to conditions: S. cerevisiae BY4716 growth, OD600, 24 h; higher = more signal, called active from +8 up or from −8 down.
Assay [3] can be described thus: viability profiling in MM1S myeloma cells – cell-based, resazurin fluorescence, basal, 24 h, PK04 Diversity Set, profiling panel (AID 1174).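 Note: MM1S multiple myeloma cell line; test concentration not given here.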 As to conditions: higher = more signal, called active from +8 up or from −8 down.
The target of assay [4] is Dihydroorotate dehydrogenase (quinone), mitochondrial (Plasmodium falciparum (isolate 3D7)) (UniProt Q08210). Nature of the assay: inhibition of P. falciparum DHODH – biochemical, C-terminal His tag, absorbance 600 nm, primary screen (AID 1175).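 Note: recombinant parasite enzyme with a five histidine tag at its C terminus; test concentration not given here.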 As to conditions: PfDHODH enzyme, DCIP absorbance 600 nm; higher = more signal, called active from +8 up or from −8 down.
The nature of assay [5]: inhibition of PAO1 biofilm formation – strain PAO1, LB-PBS medium, absorbance 600 nm, primary screen (AID 1176). Note: test concentration not given here. As to conditions: P. aeruginosa PAO1 growth/biofilm, A600, 12 h; higher = more signal.
Assay [6] is described as follows: growth modulation of vineyard yeast isolate – strain RM11-1a, OD600, basal, 24 h, primary screen (AID 1177).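 Note: cultures grown under basal conditions with no added stressor; test concentration not given here.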 As to conditions: S. cerevisiae RM11-1a growth, OD600, 24 h; higher = more signal, called active from +8 up or from −8 down.
Assay [7] is described as follows: growth of efflux-deficient E. coli DRC39 – strain DRC39, OD650, 24 h, E. coli filamentation inducers, primary screen (AID 1178).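 Note: growth measured as culture turbidity by optical density at 650 nm; test concentration not given here.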 As to conditions: E. coli DRC39 acrAB, higher = more signal, called active from +8 up or from −8 down.
Assay [8] can be described thus: growth of efflux-deficient E. coli DRC39 – strain DRC39, OD650, 48 h, E. coli filamentation inducers, primary screen (AID 1179).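 Note: screen aims at cell division blockers that make cells filament.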 As to conditions: E. coli DRC39 delta-acrAB growth, higher = more signal, called active from +8 up or from −8 down.
Assay [9] can be described thus: viability profiling in RPMI8226 myeloma cells – cell-based, resazurin fluorescence, basal, 24 h, PK04 Diversity Set, profiling panel (AID 1180).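 Note: RPMI8826 multiple myeloma cell line at 5000 cells per well; test concentration not given here.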 As to conditions: higher = more signal.
The target of assay [10] is E3 ubiquitin-protein ligase XIAP (Homo sapiens) (UniProt P98170). Nature of the assay: small molecules binding XIAP protein – biophysical, small-molecule microarray, fluorescence 635 nm, primary screen (AID 1181).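 Note: score merges 667 nm emission and signal to noise over triplicate slides.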 As to conditions: higher = more signal.
Sequence of E3 ubiquitin-protein ligase XIAP (Homo sapiens) (P98170 whole entry, looked up): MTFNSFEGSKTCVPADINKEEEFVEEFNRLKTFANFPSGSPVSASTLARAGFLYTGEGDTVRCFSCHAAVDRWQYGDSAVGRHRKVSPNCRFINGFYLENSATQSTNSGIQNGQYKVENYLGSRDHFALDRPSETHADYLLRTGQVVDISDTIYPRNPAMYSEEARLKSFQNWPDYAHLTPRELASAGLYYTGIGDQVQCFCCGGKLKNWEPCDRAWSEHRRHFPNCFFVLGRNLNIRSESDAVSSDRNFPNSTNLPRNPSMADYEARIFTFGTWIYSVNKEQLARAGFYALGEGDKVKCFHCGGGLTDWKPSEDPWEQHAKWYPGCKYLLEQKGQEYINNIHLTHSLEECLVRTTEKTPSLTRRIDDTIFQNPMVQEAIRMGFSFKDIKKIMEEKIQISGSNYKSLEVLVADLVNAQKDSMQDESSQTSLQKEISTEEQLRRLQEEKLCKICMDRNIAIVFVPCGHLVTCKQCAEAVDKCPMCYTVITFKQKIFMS

Sequence of Dihydroorotate dehydrogenase (quinone), mitochondrial (Plasmodium falciparum (isolate 3D7)) (Q08210 whole entry, looked up): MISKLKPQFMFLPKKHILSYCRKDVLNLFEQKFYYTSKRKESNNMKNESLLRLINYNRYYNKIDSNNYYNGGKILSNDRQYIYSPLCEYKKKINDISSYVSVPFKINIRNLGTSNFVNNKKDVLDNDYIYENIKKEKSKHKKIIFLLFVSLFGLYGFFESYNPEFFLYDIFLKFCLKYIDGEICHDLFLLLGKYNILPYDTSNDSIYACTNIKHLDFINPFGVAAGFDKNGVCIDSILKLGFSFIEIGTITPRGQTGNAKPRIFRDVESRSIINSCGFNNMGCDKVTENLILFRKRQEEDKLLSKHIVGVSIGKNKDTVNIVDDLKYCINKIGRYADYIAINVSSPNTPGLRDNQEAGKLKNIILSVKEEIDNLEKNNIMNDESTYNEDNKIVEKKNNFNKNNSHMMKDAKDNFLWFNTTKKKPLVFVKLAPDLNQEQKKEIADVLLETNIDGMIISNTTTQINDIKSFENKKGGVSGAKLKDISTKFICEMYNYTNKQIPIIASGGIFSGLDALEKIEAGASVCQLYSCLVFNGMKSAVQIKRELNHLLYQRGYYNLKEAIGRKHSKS

In the case of `C=CCN1C(=O)[C@]2(Cc3ccccc31)N=C(c1ccc(OCCCO)cc1)O[C@@H]2c1ccccc1`, the z-score in [1] was -1.05; in assay [2] it was -2.22 (inactive); in [3], -1.48 (inactive); in assay [5] it was 0.134 (inactive); in [6], 0.821 (inactive); in assay [7], -1.3 (inactive). The figures for the z-score in assay [8] and in assay [9] were -0.802 (inactive) and -1.33, respectively. Further, the composite z-score was -0.699 (inactive) in [4] and -0.0062 in assay [10].

Consider `O=C1C2C=CC(C(O)c3ccc(B(O)O)cc3)N(Nc3ccc([N+](=O)[O-])cc3)C2C(=O)N1c1ccccc1` (stereo not given), for which the z-score in [1] was 0.0107; in assay [2], -17.3 (active); in assay [3], -0.307 (inactive); in assay [5] it was 0.188 (inactive); in [6], -22.9 (active); in [7], -1.01 (inactive). Also, the z-score was -0.657 (inactive) in assay [8] and -0.423 in assay [9]. Moreover, the composite z-score is -3.05 (inactive) in [4] and 0.0823 in [10].

Take `CO[C@H]1O[C@H](CO)[C@@H](OC(=O)Nc2ccccc2-c2ccccc2)[C@H](OC(=O)Nc2ccccc2-c2ccccc2)[C@H]1OC(=O)Nc1ccccc1-c1ccccc1`: the z-score in assay [1] is -1.04; in [2] it was 1.95 (inactive); in assay [3], -1.6 (inactive); in assay [5] it was 1.45 (inactive); in assay [6] it was 4.43 (inactive); in assay [7], 0.494 (inactive). In addition, the z-score in assay [8] was -0.0039 (inactive); in [9] it was -1.6. Besides, the composite z-score in assay [4] is -0.236 (inactive); in assay [10], 1.26.

On to `CN1C(=O)C2C=CC(C(O)C(C)(C)C)N(Nc3ccccc3)C2C1=O` (stereo not given), for which the z-score in assay [1] was -0.376; in [2], 0.66 (inactive); in assay [3], -0.281 (inactive); in assay [5], 0.695 (inactive); in assay [6], 0.0609 (inactive); in assay [7] it was -0.568 (inactive). The z-score was 0.108 (inactive) in assay [8] and -0.444 in assay [9]. In addition, the figures for the composite z-score in assay [4] and in assay [10] were -0.702 (inactive) and 0.621, respectively.

Turning to `CN(C)CCCC[C@@H]1NC(=O)[C@H]2C[C@@H](C(=O)NCCCCCNC(=O)CS)[C@@H](c3ccc(O)cc3)N2C1=O`, the z-score in assay [1] was -0.0707; in assay [2], -0.691 (inactive); in assay [3] it was 0.518 (inactive); in assay [5], -0.13 (inactive); in assay [6] it was -0.158 (inactive); in [7] it was -0.297 (inactive). Also, the z-score in [8] is 0.326 (inactive); in assay [9], 0.108. The composite z-score is 0.419 (inactive) in assay [4] and -0.0344 in assay [10].

Consider `COCCOC(=O)N1C(=O)[C@@]2(c3cc(C#CCC(C(=O)OC)C(=O)OC)ccc31)[C@H](c1ccc(OCCO)cc1)N1[C@H](c3ccccc3)[C@H](c3ccccc3)OC(=O)[C@H]1[C@@H]2C(=O)NC[C@H](O)c1ccccc1`, for which the z-score was 0.11 in assay [1]; 2.19 (inactive) in [2]; 0.241 (inactive) in assay [3]; 2.7 (inactive) in assay [5]; 3.3 (inactive) in assay [6]; 0.732 (inactive) in assay [7]. Further, the z-score was 0.855 (inactive) in assay [8] and -0.957 in assay [9]. Further, the composite z-score in assay [4] is 0.0044 (inactive); in assay [10], 0.19.

Consider `COc1ccc(C(O)C2C=CC3C(=O)N(c4ccccc4)C(=O)C3N2Nc2ccccc2)c2ccccc12` (stereo not given), for which the z-score in [1] was -1.41; in assay [2], -5.12 (inactive); in [3] it was -1.42 (inactive); in assay [5], 1.48 (inactive); in [6] it was 0.163 (inactive); in assay [7], -1.05 (inactive). Further, the z-score is -0.0025 (inactive) in assay [8] and -1.95 in [9]. The composite z-score in [4] was 0.896 (inactive); in assay [10] it was -0.0049.

With `CC(C)C(O)C1C=CC2C(=O)N(C)C(=O)C2N1N1CCCCC1` (stereo not given), the z-score in assay [1] is -0.401; in assay [2], 0.717 (inactive); in assay [3], -0.82 (inactive); in [5], 0.916 (inactive); in assay [6], 0.0471 (inactive); in [7] it was -0.754 (inactive). For the same compound, the z-score in assay [8] was -0.837 (inactive); in assay [9], -0.323. The figures for the composite z-score in [4] and in [10] were -0.0607 (inactive) and -0.0448, respectively.

`C=CCC(OC(C)=O)[C@@H]1[C@@H](N(Cc2cc3ccccc3o2)C(=O)c2cccc3ccccc23)c2cc(OCCCO)ccc2N1C(=O)Cc1ccc(OC)cc1` (stereo not given in full): the z-score in assay [1] was -1.29; in [2], -0.149 (inactive); in assay [3] it was -1.17 (inactive); in assay [5], -0.334 (inactive); in assay [6], 0.196 (inactive); in [7], -0.386 (inactive). The z-score in [8] is -0.725 (inactive); in [9] it was -1.17. Further, the composite z-score in assay [4] was 0.507 (inactive); in [10], 0.211.
